Screening data from PubChem BioAssay.
HIF-2a inh – inhibitors of HIF-2a; 0.72% of 360,000 active; inhibition, % at 18.8 µM; 786-0 RCC cells HIF-2a reporter, luciferase luminescence, overnight;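 active = inhibition of the luminescence signal of 40% or more relative to plate controls, in a single-dose primary screen at 18.75 µM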
Peg3 promoter – Peg3 promoter activity inhibition; inhibition, % at 20 µM; 1.7% of 360,000 active; AID 588405; HeLa PEG-Prom luciferase reporter, luminescence, overnight;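 active = inhibition of at least 50% at 20 µM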
KKLEB cytotox – CF airway cell cytotoxicity counter-screen; 0.36% of 360,000 active; KKLEB CF airway cells viability, ATPlite luminescence, overnight; active compounds read low; cells stimulated with P. aeruginosa culture filtrate; activity change (cytotoxicity), % at 5 µM;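 active = corrected activity change at or below -50% at 5 µM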
CF NFkB block – inhibitors of cystic fibrosis induced NF-kB; KKLEB NF-kB-GFP reporter, PAF-induced, GFP fluorescence overnight; inhibition, % at 5 µM; 0.86% of 360,000 active; AID 588850;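 active = at least 50% inhibition at 5 µM, scaled per plate between neutral and stimulator controls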;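 note: PAF is a Pseudomonas aeruginosa culture filtrate used as stimulus; plate controls were PAF-stimulated DMSO wells for no effect and unstimulated DMSO wells for full effect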
ABHD5 PLIN5 PPI – inhibitors of human ABHD5-perilipin-5 interaction; Split G. princeps luciferase complementation, luminescence, 4 h; inhibition, % at 4 µM; 0.78% of 360,000 active; AID 602281;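 active = inhibition above the mean inhibition across every tested compound plus 3 SD, cut at about 22% in these data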;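 note: 0% = DMSO only wells and the 100% control is not disclosed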
Target sequence (Q00G26 whole entry, looked up): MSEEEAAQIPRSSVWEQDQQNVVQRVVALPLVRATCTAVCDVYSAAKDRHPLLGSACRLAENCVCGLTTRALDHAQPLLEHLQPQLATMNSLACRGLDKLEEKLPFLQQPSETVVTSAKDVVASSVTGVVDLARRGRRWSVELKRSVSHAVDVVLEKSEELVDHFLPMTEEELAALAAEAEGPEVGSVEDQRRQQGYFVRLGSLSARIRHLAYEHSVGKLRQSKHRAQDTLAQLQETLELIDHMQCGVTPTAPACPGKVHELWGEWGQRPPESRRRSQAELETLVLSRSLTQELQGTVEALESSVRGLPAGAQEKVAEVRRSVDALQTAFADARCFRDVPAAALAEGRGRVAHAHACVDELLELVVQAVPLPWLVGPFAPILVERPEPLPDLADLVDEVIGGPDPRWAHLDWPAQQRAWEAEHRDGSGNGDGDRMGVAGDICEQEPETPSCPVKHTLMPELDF
Target sequence (Q8WTS1 whole entry, looked up): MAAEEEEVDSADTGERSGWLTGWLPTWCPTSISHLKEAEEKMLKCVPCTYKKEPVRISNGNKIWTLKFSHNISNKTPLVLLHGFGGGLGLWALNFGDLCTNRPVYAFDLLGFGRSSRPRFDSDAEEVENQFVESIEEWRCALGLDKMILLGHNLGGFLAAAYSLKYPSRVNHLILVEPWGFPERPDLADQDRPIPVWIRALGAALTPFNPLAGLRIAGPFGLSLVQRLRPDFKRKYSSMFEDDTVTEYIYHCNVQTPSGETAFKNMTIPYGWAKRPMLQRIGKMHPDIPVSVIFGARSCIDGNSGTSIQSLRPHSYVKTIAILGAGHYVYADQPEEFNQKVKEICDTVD
MITF TRPM1 inh – inhibitors of MITF-driven TRPM1 promoter in melanoma cells; inhibition, % at 12.5 µM; AID 488899; 0.83% of 330,000 active; SK-MEL-5 TRPM1 promoter luciferase, 24 h;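 active = mean inhibition across replicates of 60% or more, whatever share of single replicates reaches that level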
ABHD5 PLIN5 conf – ABHD5-PLIN5 interaction inhibition, confirmed; shares compounds with ABHD5 PLIN5 PPI; biochemical ABHD5-PLIN5 interaction, luminescence; inhibition, % at 4 µM; 67% of 2,200 active; in the data active = inhibition above about 23%;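 note: 0% = DMSO vehicle wells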
HNF4 counter – active in HNF4 split-luciferase counter-screen for ABHD5-PLIN5 inhibitors | AID 651674 | inhibition, % at 4 µM | HNF4 dimerization, luminescence, biochemical | 77% of 2,200 active | shares compounds with ABHD5 PLIN5 PPI;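 active = mean inhibition across replicate wells exceeding the computed hit threshold, cut at about 13% in these data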;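 note: light from luciferase halves that rejoin when HNF4 fusion proteins dimerize; 0% = DMSO only wells and the 100% control is not given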
Numbers without * were called inactive; nt = no result given. Sampled rows, rich in hits. Any-hit rate of the full collection: about 3%.

SMILES	HIF-2a inh	Peg3 promoter	KKLEB cytotox	CF NFkB block	ABHD5 PLIN5 PPI	MITF TRPM1 inh	ABHD5 PLIN5 conf	HNF4 counter
O=C(/C=C/c1cccnc1)c1ccc(F)c(F)c1	-10	45	0	0	71*	-7	97*	95*
COc1ccc(C(=O)Nc2ccc(N3CCN(C(=O)C(C)C)CC3)cc2)cc1[N+](=O)[O-]	10	0	-5	-7	3	-9	nt	nt
CCOc1ccc(C(c2c(O)nc(SC)[nH]c2=O)c2c(O)nc(SC)[nH]c2=O)cc1	12	14	-16	2	34*	nt	83*	77*
COc1cc(C(C[N+](=O)[O-])c2c(N)n(C)c(=O)n(C)c2=O)ccc1O (stereo not given)	23	23	-3	42	45*	6	37*	55*
Fc1cccc(Cc2c(-c3ccco3)nc3c(Cl)cc(C(F)(F)F)cn23)c1	-5	-10	-7	28	53*	nt	70*	83*
O=S(=O)(Nc1ccc(C(O)(C(F)(F)F)C(F)(F)F)cc1)c1ccc(Cl)c2nonc12	15	98*	-27	45	42*	nt	51*	48*
O=C(CC1C(=O)NCCN1Cc1ccoc1)NCCc1ccc(Cl)cc1 (stereo not given)	15	1	9	-24	38*	6	20	16*
N#CC1=C(N)NC(=S)C(C(N)=O)C1c1ccc(Cl)cc1Cl (stereo not given)	24	41	0	27	57*	8	13	101*
CCCCn1c(=NC(=O)c2ccco2)c(C(=O)OCC)cc2c(=O)n3cccc(C)c3nc21	9	33	-13	-22	37*	-47	10	14*
Cc1ccc2nc(N/N=C\c3ccc([N+](=O)[O-])o3)nc(-c3ccccc3)c2c1	-44	3	14	-27	-1	34	nt	nt
Cc1nc([N+](=O)[O-])c(Br)n1CC(=O)c1ccc2ccccc2c1	11	47	-52*	64*	25*	34	53*	36*
CCOc1ccccc1C=NNC(=O)C(=O)NN=Cc1ccccc1OCC	10	17	-5	-2	-1	-5	nt	nt
Cc1ccc(C(=O)NCc2ccco2)cc1S(=O)(=O)N1CCCCC1	12	-83	3	1	26*	0	13	8
CC[C@H](C)Cc1cn([C@@H](CCCCN)C(=O)NCCCCCCCCCCC(=O)N2CCNCC2)nn1	-7	-5	6	-6	5	-2	nt	nt
Cc1ccc(/C=C/C(=O)Nc2ccc(Oc3ccccc3)cc2)o1	-110	-74	-27	8	24*	-8	10	39*
CC(=O)Nc1ccc(/C=C/c2nc(-c3ccccc3O)n[nH]2)cc1	-170	-178	20	-4	4	-55	nt	nt
Cc1cc(C)c(S(=O)(=O)N2CCN(C(=O)c3ccccc3OCc3c(C)noc3C)CC2)c(C)c1	24	5	-6	12	-6	7	nt	nt
Cc1cc(Nc2nc3ccccc3[nH]c2=O)n(-c2ccccc2)n1	-8	16	11	-20	8	11	nt	nt
COc1ccc(N(CC(=O)NC(C)(C)C)C(=O)CCC(=O)Nc2nccs2)c(OC)c1	15	1	1	4	-5	0	nt	nt
CC(OC(=O)c1ccc2ncsc2c1)C(=O)NC1CCCCC1C (stereo not given)	-6	-30	4	-12	0	-9	nt	nt
Cc1ccc(C(=O)/C=C/c2cc(Br)cc(Br)c2O)o1	25	31	-23	25	30*	8	59*	25*
CC(C)C/C=C1\CCc2c([nH]c3ccccc23)C1=O	-254	-222	1	-41	4	-62	nt	nt
CC(C)C(C)NC(=O)CSc1nc2scc(-c3ccco3)c2c(=O)n1-c1ccccc1 (stereo not given)	7	14	3	14	38*	2	8	15*
Cc1cc(OCC(=O)N(Cc2ccccc2)C2CCS(=O)(=O)C2)ccc1Cl (stereo not given)	6	11	20	-13	4	0	nt	nt
O=C(N/N=C/C=C/c1ccco1)c1ccccc1Cl	-13	-9	6	10	33*	-8	32*	37*
